# According to PubChem BioAssay (NCI):
# Compounds without any hit were thinned out: in the full panel of roughly 83,000, 20% have a hit.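 Activity criterion: percent growth below 10, measured after cells in 96-well plates were exposed to a single compound concentration for 48 hours.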 Active and inactive are the calls of the source.
# Experiments:
# Experiment in all cases: NCI-60 one-dose screen, 48 h (100 = growth as untreated, 0 = no growth, -100 = all killed)
# Settings in all cases: 10 µM unless noted
# [1] = tested on: NCI-H23 lung
# [2] = tested on: NCI-H226 lung
# [3] = tested on: NCI-H322M lung
# [4] = tested on: HOP-62 NSCLC
# [5] = tested on: NCI-H460 lung
# [6] = tested on: HOP-92 NSCLC
# [7] = tested on: NCI-H522 lung
# [8] = tested on: A549/ATCC NSCLC
# [9] = tested on: 786-0 renal
# [10] = tested on: COLO 205 colon
Compound,growth [1],growth [2],growth [3],growth [4],growth [5],growth [6],growth [7],growth [8],growth [9],growth [10]
O=C(CSc1nc(-c2ccccc2)cn1-c1ccc(Cl)cc1)c1ccc([N+](=O)[O-])cc1,78.5% (inactive),84.7% (inactive),89% (inactive),96.2% (inactive),79.5% (inactive),87.5% (inactive),70.5% (inactive),86.8% (inactive),90.3% (inactive),96.1% (inactive)
CCCCCCCC/C=C\CCCCCCCCOc1ccc(CC(=O)NCC[N+]2(C)CCCC2)cc1,58.7% (inactive),66.4% (inactive),88.5% (inactive),22.5% (inactive),25.3% (inactive),57.4% (inactive),48.7% (inactive),73.7% (inactive),48.6% (inactive),-74.1% (active)
CCOC(=O)/C(=C\c1ccccc1Cl)P(=O)(OCC)OCC,46.6% (inactive),66.4% (inactive),75.4% (inactive),118% (inactive),61.9% (inactive),60% (inactive),34% (inactive),64.9% (inactive),75.8% (inactive),52.9% (inactive)
COc1cccc(C(=O)Nc2cccc(NC(=O)c3ccccn3)c2)c1,93.7% (inactive),112% (inactive),98.1% (inactive),102% (inactive),114% (inactive),115% (inactive),89.8% (inactive),97.5% (inactive),85.6% (inactive),120% (inactive)
C=C1/C(=C\C=C2/CCC[C@]3(C)[C@@H]([C@H](C)CCCC(C)(C)O)CC[C@@H]23)C[C@@H](OC(=O)CBr)C[C@@H]1O,37.7% (inactive),45.2% (inactive),94% (inactive),83.8% (inactive),92.1% (inactive),-67.5% (active),-68.8% (active),66% (inactive),6.95% (active),19.4% (inactive)
Cn1cc(-c2csc(-c3cn(C)c4ccc(F)cc34)n2)c2cnccc21,75.7% (inactive),68.5% (inactive),21.9% (inactive),-70.9% (active),-73.8% (active),70.8% (inactive),-76% (active),1.42% (active),-91.6% (active),-80.1% (active)
CN1CCN(c2ccc(Nc3ncc4[nH]c(=O)n(Cc5ccccc5N)c4n3)cc2)CC1,97.5% (inactive),80.3% (inactive),100% (inactive),77.8% (inactive),102% (inactive),85.5% (inactive),77.1% (inactive),97.5% (inactive),84.1% (inactive),107% (inactive)
CCOC(=O)CSc1nc2sc3c(c2c(=O)n1-c1ccccc1)CCCCC3,96.2% (inactive),93% (inactive),108% (inactive),97.6% (inactive),110% (inactive),104% (inactive),80.4% (inactive),104% (inactive),109% (inactive),119% (inactive)
COc1ccc(CNc2ccc3nc(CCC4CCCCC4)[nH]c3c2)cc1,77.5% (inactive),73.8% (inactive),91.2% (inactive),75.8% (inactive),88.6% (inactive),38.3% (inactive),67.1% (inactive),80.2% (inactive),62.7% (inactive),-23.9% (active)
COCCn1cc(-c2nc(-c3cc4cccnc4n3C)cs2)c2cc(OC)ccc21,32.6% (inactive),46.6% (inactive),26% (inactive),47.2% (inactive),19.2% (inactive),31.4% (inactive),41.9% (inactive),40.6% (inactive),66.8% (inactive),50.4% (inactive)
Cn1nc(-c2ccc(Cl)cc2)nc2c(=O)n(C)c(=O)nc1-2,-45% (active),-51.4% (active),-68.5% (active),-72.9% (active),0.75% (active),-28.9% (active),-75.4% (active),-25.2% (active),-82.2% (active),-90.6% (active)
C#C[C@]1(O)CC[C@H]2[C@@H]3CC=C4c5sc(-c6ccccc6)nc5CC[C@]4(C)[C@H]3CC[C@@]21C,84.1% (inactive),99.6% (inactive),86.7% (inactive),99.5% (inactive),75.5% (inactive),77% (inactive),77.9% (inactive),101% (inactive),42.9% (inactive),116% (inactive)
CCN1C(=O)N(CC)C2C1NN=c1s/c(=C\c3ccc([N+](=O)[O-])cc3)c(=O)n12 (stereo not given),47% (inactive),66.8% (inactive),54.6% (inactive),42.6% (inactive),8.23% (active),79.2% (inactive),-0.229% (active),30.4% (inactive),44.1% (inactive),13.3% (inactive)
COc1cccc2cc(N(C)c3nc(C)nc4c3CCC4)ccc12,22.4% (inactive),25.8% (inactive),59.1% (inactive),14.7% (inactive),6.85% (active),0.483% (active),-16.9% (active),14.8% (inactive),3.77% (active),-66.4% (active)
CN1CCN(Cc2ccc(NC(=O)c3cncc(C#Cc4c(N)ncc5c(F)cccc45)c3)cc2C(F)(F)F)CC1,-66.3% (active),14% (inactive),-23.7% (active),-80.2% (active),-48% (active),-58.8% (active),-76% (active),-90.6% (active),-79% (active),-83.6% (active)
CCCCCCC/C=N/NC(=O)c1ccc(-n2cc(-c3ccccc3)nn2)cc1,87.6% (inactive),85.2% (inactive),86.3% (inactive),95.8% (inactive),98.4% (inactive),87.1% (inactive),79.9% (inactive),96% (inactive),92.2% (inactive),110% (inactive)
COc1cc(C2=Nc3c(N)nc(N)nc3NC(c3cccc(Nc4ccnc5cc(C(F)(F)F)ccc45)c3)C2)cc(OC)c1OC (stereo not given),79.5% (inactive),89.5% (inactive),86.9% (inactive),86.3% (inactive),72.5% (inactive),47.9% (inactive),97.1% (inactive),73.6% (inactive),61% (inactive),70.5% (inactive)
N#C/C(=C/C=C/c1ccccc1)S(=O)c1ccccc1 (stereo not given),-36.6% (active),12% (inactive),10.4% (inactive),-25.6% (active),-30% (active),-58.5% (active),-68.3% (active),2.3% (active),-89.7% (active),-56.4% (active)
COc1cccc(-c2nn(-c3ccccc3)cc2-c2ccnc(-c3cccnc3)c2)c1,86.5% (inactive),95% (inactive),109% (inactive),97.4% (inactive),92% (inactive),95% (inactive),86.9% (inactive),96.4% (inactive),98.1% (inactive),94.3% (inactive)
Oc1c(Cl)cc(Cl)c2ccc(CN3CCNCC3)nc12,52.7% (inactive),61.6% (inactive),58.1% (inactive),29.3% (inactive),31.8% (inactive),54.1% (inactive),67.8% (inactive),30.8% (inactive),49.2% (inactive),102% (inactive)
C[C@@H]1N=C(c2ccc(Cl)cc2Cl)Nc2nc3ccccn3c2C1=O,61.4% (inactive),75.7% (inactive),63.7% (inactive),52.6% (inactive),18.7% (inactive),55.9% (inactive),28.9% (inactive),40.6% (inactive),73.2% (inactive),22.3% (inactive)
Cn1cc(-c2ccc3c(Nc4cccc(NC(=O)Nc5cccc(F)c5)c4)ncnc3c2)cn1,47.1% (inactive),67.8% (inactive),40.7% (inactive),42.8% (inactive),29.1% (inactive),53.6% (inactive),26.5% (inactive),28.7% (inactive),18.1% (inactive),4.23% (active)
CNc1nc2ncc(-c3c(C)noc3C)cc2n1Cc1ccccc1,55.5% (inactive),56.6% (inactive),67.1% (inactive),41.4% (inactive),64.9% (inactive),7.09% (active),57.1% (inactive),54.4% (inactive),43.3% (inactive),29.8% (inactive)
CCOC(=O)c1c(Nc2nc3ccccc3s2)sc2c1CCC(=O)C2,26.3% (inactive),91.9% (inactive),85% (inactive),66.4% (inactive),34% (inactive),85.4% (inactive),8.13% (active),68.8% (inactive),66% (inactive),65.9% (inactive)
C=C(C)[C@@H]1CCC[C@]2(C(=O)OC)CC[C@]3(C)[C@@H](CC[C@@H]4[C@@]5(C)CCCNC(C)(C)[C@@H]5CC[C@]43C)[C@@H]12,96% (inactive),84.4% (inactive),79.6% (inactive),85.5% (inactive),94.4% (inactive),70.7% (inactive),91.8% (inactive),91.9% (inactive),90.1% (inactive),76.1% (inactive)
